This passage reports growth results from PubChem BioAssay (NCI).

SMILES strings stand for the structures. Compounds without any hit were thinned out: in the full panel of roughly 83,000, 20% have a hit.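 The test compound was applied at a single concentration to cells in 96-well plates for 48 hours, and percent growth was recorded.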 Unmarked numbers belong to inactive results. Calls of active or inactive are those of the source. The calls were made as follows: active = growth percent below 10; inactive = the rest.

Test systems include HT29 colon; SNB-75 CNS; SNB-19 CNS; U251 CNS; UACC-62 melanoma; LOX IMVI melanoma; SK-MEL-28 melanoma; SK-MEL-2 melanoma; EKVX NSCLC; SN12C renal; UO-31 renal; TK-10 renal; ACHN renal; CAKI-1 renal; A498 renal; CCRF-CEM leukemia; MOLT-4 leukemia; SK-MEL-5 melanoma; SR leukemia; PC-3 prostate.
What all share (test): NCI-60 one-dose screen, 48 h (100 = growth as untreated, 0 = no growth, -100 = all killed)
What all share (conditions): 10 µM unless noted

Consider `CC(=O)O[C@H]1C(=O)[C@@]2(C)C([C@H](OC(=O)c3ccccc3)[C@]3(O)C[C@H](OC(=O)[C@H](O)[C@@H](NC(=O)c4ccccc4)c4ccccc4)C(C)=C1C3(C)C)[C@]1(OC(C)=O)CO[C@@H]1C[C@@H]2O` (stereo partly drawn), for which the growth is 3.07% (active) in the assay with HT29 colon; -19% (active) in the assay with SNB-75 CNS; 36.2% in the assay on SNB-19 CNS; 13.5% with U251 CNS; 42.5% in the assay on UACC-62 melanoma; 44.3% in the assay on LOX IMVI melanoma. In addition, the growth in the assay on SK-MEL-28 melanoma is 57.5%; in the assay on SK-MEL-2 melanoma it was -5.52% (active); with EKVX NSCLC, 48.3%; with SN12C renal it was 38.1%; in the assay on UO-31 renal it was 33.6%; in the assay on TK-10 renal, 20.6%. For the same compound, the growth in the assay on ACHN renal was 41%; in the assay on CAKI-1 renal, 44.7%; in the assay with A498 renal, 30.8%; in the assay on CCRF-CEM leukemia it was 14%; in the assay on MOLT-4 leukemia, 28.3%.

On to `Cc1ccccc1NC(=O)c1cc2ccccc2cc1O`, for which the growth in the assay on HT29 colon was 111%; in the assay on SNB-75 CNS, 76.8%; with SNB-19 CNS, 61.9%; in the assay on U251 CNS, 25.9%; with SK-MEL-5 melanoma it was 17.8%; in the assay with UACC-62 melanoma, 14.2%. For the same compound, the growth with SK-MEL-28 melanoma is 38.6%; in the assay on SK-MEL-2 melanoma, 33%; in the assay on EKVX NSCLC it was 43.8%; in the assay on SN12C renal, 30.2%; in the assay with UO-31 renal it was -8.7% (active); in the assay with TK-10 renal, 60.1%. For the same compound, the growth is 34% in the assay with ACHN renal, 41.4% with CAKI-1 renal, 43% in the assay with A498 renal and 14.2% with MOLT-4 leukemia.

In the case of `NC(=O)c1ncn([C@@H]2O[C@H](CO)[C@@H](O)[C@H]2O)n1`, the growth is 52.5% with HT29 colon; 92.2% with SNB-75 CNS; 96.2% in the assay on SNB-19 CNS; 94.7% in the assay on U251 CNS; 104% with UACC-62 melanoma; 84.2% with LOX IMVI melanoma. Besides, the growth with SK-MEL-28 melanoma is 115%; in the assay with SK-MEL-2 melanoma, 103%; in the assay on EKVX NSCLC, 96.9%; in the assay with SN12C renal it was 89.3%; with UO-31 renal, 73.5%; with TK-10 renal, 95.5%. Also, the growth is 83.1% in the assay on ACHN renal; 85.4% in the assay on CAKI-1 renal; 110% in the assay with A498 renal; 76.9% in the assay on CCRF-CEM leukemia; 72.3% in the assay on MOLT-4 leukemia.

For `ClC1=C(Cl)C(=C2C(Cl)=C(Cl)C(Cl)=C2Cl)C(Cl)=C1Cl`, the growth was 96.2% with HT29 colon; 94.4% in the assay on SNB-75 CNS; 105% in the assay on SNB-19 CNS; 103% in the assay with U251 CNS; 103% in the assay with SK-MEL-5 melanoma; 99.3% in the assay with UACC-62 melanoma. Also, the growth is 97.9% in the assay on LOX IMVI melanoma; 111% in the assay with SK-MEL-28 melanoma; 105% in the assay on EKVX NSCLC; 98.5% in the assay with SN12C renal; 81% with UO-31 renal; 94.1% in the assay on TK-10 renal. Further, the growth in the assay on A498 renal is 88.2%; in the assay with MOLT-4 leukemia, 82.1%; in the assay on SR leukemia it was 103%.

Turning to `CCCCCCCC/C=C\CCCCCCCCOc1ccccc1CC(=O)NCC[N+]1(C)CCCC1`, the growth in the assay with HT29 colon was 18%; with SNB-75 CNS it was 79%; in the assay with SNB-19 CNS, 60.4%; with U251 CNS, 47.6%; in the assay with UACC-62 melanoma, 67.1%; with LOX IMVI melanoma, 72%. The growth was 96.7% with SK-MEL-28 melanoma; 93% in the assay on EKVX NSCLC; 49.5% in the assay on SN12C renal; 99.2% in the assay on UO-31 renal; 70.5% in the assay with TK-10 renal; 107% in the assay with ACHN renal. The growth in the assay with CAKI-1 renal is 97.4%; in the assay on A498 renal, 93.2%; with CCRF-CEM leukemia it was 39.3%; with MOLT-4 leukemia, 65%; in the assay on SR leukemia it was 28%.

Consider `COc1ccc(/C=N/NC(=O)c2ccc(S(C)(=O)=O)cc2)cc1OC`, for which the growth with HT29 colon is 97.9%; in the assay with SNB-75 CNS, 85.9%; in the assay with SNB-19 CNS, 97.3%; in the assay on PC-3 prostate, 88.5%; in the assay on SK-MEL-5 melanoma, 97.9%; in the assay on UACC-62 melanoma, 92.7%. In addition, the growth in the assay with LOX IMVI melanoma was 102%; in the assay on SK-MEL-28 melanoma, 109%; with SK-MEL-2 melanoma, 91%; in the assay on EKVX NSCLC, 103%; in the assay with SN12C renal, 98.3%; with UO-31 renal it was 90.8%. The growth was 96.9% in the assay on TK-10 renal; 102% in the assay with ACHN renal; 89% with CAKI-1 renal; 94.6% in the assay with A498 renal; 65.9% in the assay with MOLT-4 leukemia; 92.5% with SR leukemia.

Turning to `CN(C)c1cccc2c(S(=O)(=O)N[C@H]3CC[C@H]4[C@@H]5CCc6cc(O)ccc6[C@H]5CC[C@]34C)cccc12`, the growth in the assay with HT29 colon was 2.71% (active); with SNB-75 CNS it was 40.4%; with SNB-19 CNS, 62.5%; in the assay on PC-3 prostate it was 16.1%; in the assay with SK-MEL-5 melanoma it was 41.5%; with UACC-62 melanoma, 49.9%. Also, the growth with SK-MEL-28 melanoma is 54.7%; with SN12C renal it was 25.4%; with UO-31 renal, 10.7%; in the assay with TK-10 renal, 51.1%; in the assay with ACHN renal it was 30.8%; in the assay with CAKI-1 renal, 15.5%. Further, the growth was 49% with A498 renal, 17.3% in the assay with MOLT-4 leukemia and -16.1% (active) in the assay on SR leukemia.

`COc1ccc(-c2c3c(nn2-c2ccc(N)cc2)CCc2cnoc2-3)cc1OC`: the growth was 93.6% in the assay with HT29 colon; 79.4% in the assay with SNB-75 CNS; 90.3% in the assay with SNB-19 CNS; 64.3% in the assay with PC-3 prostate; 76% with SK-MEL-5 melanoma; 80% with UACC-62 melanoma. In addition, the growth in the assay with LOX IMVI melanoma was 86.4%; with SK-MEL-28 melanoma it was 116%; in the assay with SK-MEL-2 melanoma it was 101%; in the assay with EKVX NSCLC, 102%; with SN12C renal, 92.4%; with UO-31 renal, 62.1%. Besides, the growth in the assay on TK-10 renal was 88.5%; in the assay on ACHN renal it was 81.7%; in the assay with CAKI-1 renal it was 82.1%; in the assay on A498 renal, 85.3%; with CCRF-CEM leukemia, 61.5%; in the assay on MOLT-4 leukemia it was 86.4%.
